# A number with no mark means an inactive call. For some assays here: Results with a measured potency or affinity are listed apart. Active and inactive are the calls of the source. Unless noted, the rule behind the calls is not given here.
# Experiments:
# [1] = antimalarial activity against Dd2 strain (AID 2302;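 active = growth inhibition above 50% at the single 2 µM test dose, taken to imply half-maximal potency below 2 µM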;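 note: 0% = DMSO untreated growth and 100% = chloroquine plus artemisinin killed control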); conditions: P. falciparum Dd2 in RBCs, LDH growth readout, 72 h; at 2 µM; hits give high values
# [2] = human hepatoma cell viability loss – ATP luminescence, cytotoxicity control for P. falciparum antimalarial project, primary screen (AID 2303;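 active = inhibition above 50%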;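 note: 0% = DMSO wells and 100% = digitonin-killed cells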); conditions: HepG2 viability, 24-48 h, at 10 µM, hits give high values
# [3] = biological target: L-lactate dehydrogenase (Plasmodium falciparum (isolate CDC / Honduras)) (UniProt Q27743); test: PfLDH activity inhibition – cell lysate, 3D7 strain, counter-screen for P. falciparum growth inhibition project (AID 2304);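 note: 0% = vehicle and 100% = reference inhibitor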; conditions: P. falciparum 3D7 crude extract, LDH APAD/NBT absorbance; at 2 µM; hits give high values
# Sequence of L-lactate dehydrogenase (Plasmodium falciparum (isolate CDC / Honduras)) (Q27743 whole entry, looked up): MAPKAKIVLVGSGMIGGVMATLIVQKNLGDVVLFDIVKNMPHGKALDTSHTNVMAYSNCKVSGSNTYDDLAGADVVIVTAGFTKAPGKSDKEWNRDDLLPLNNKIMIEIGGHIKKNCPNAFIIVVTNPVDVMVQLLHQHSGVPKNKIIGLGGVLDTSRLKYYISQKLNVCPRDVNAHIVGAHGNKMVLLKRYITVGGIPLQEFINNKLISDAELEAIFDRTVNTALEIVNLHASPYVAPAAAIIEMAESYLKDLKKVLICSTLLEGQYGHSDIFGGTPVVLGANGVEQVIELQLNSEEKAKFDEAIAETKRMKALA
# [4] = inhibition of 3D7 malaria parasite growth – strain 3D7 (AID 2306);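 note: 0% = DMSO wells and 100% = chloroquine plus artemisinin control wells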; conditions: P. falciparum 3D7 erythrocytic growth, LDH absorbance, 72 h; at 2 µM; hits give high values
# [5] = biological target: Calcium-dependent protein kinase 1 (Plasmodium falciparum (isolate 3D7)) (UniProt P62344); test: PfCDPK1 kinase inhibitors, biochemical, TCAMS library (AID 1159585; cut-off not given, nearly all actives have IC50 up to about 0.98 µM;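 note: inhibitors leave more ATP so luminescence rises with inhibition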); conditions: recombinant PfCDPK1, Kinase-Glo ATP depletion luminescence
# Sequence of Calcium-dependent protein kinase 1 (Plasmodium falciparum (isolate 3D7)) (P62344 whole entry, looked up): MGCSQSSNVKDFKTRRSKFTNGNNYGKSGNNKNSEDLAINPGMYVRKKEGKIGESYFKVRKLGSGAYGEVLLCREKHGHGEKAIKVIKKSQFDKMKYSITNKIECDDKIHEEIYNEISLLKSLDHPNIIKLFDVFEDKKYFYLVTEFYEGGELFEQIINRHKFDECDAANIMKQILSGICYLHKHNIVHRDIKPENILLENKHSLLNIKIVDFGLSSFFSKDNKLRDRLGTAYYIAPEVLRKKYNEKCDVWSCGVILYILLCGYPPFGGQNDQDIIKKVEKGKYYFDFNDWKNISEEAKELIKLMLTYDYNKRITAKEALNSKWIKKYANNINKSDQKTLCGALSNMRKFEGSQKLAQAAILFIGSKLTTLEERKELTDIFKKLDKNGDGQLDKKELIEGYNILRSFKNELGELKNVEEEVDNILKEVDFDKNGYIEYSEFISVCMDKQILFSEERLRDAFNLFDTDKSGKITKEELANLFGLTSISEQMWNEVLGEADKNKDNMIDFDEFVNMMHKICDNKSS
# [6] = biological target: Plasmodium falciparum protein kinase 6 (PK6, PF3D7_1337100) (UniProt Q8IDW1); test: PfPK6 kinase inhibitors, biochemical, TCAMS library (AID 1159586); conditions: recombinant PfPK6, Kinase-Glo ATP depletion luminescence
# Sequence of Plasmodium falciparum protein kinase 6 (PK6, PF3D7_1337100) (Q8IDW1 1-305): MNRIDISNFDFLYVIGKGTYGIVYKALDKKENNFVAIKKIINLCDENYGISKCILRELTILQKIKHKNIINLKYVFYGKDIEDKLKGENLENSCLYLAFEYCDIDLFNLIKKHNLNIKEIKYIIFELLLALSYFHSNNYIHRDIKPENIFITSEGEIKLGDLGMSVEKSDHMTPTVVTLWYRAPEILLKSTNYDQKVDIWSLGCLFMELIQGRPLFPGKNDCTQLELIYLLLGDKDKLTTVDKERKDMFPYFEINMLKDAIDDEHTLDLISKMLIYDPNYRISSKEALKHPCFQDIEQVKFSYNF
# [7] = biological target: Protein kinase 7 (PK7), Plasmodium falciparum 3D7 (PF3D7_0213400) (UniProt Q7YTF7); test: inhibition of Plasmodium PK7 catalytic activity – biochemical, TCAMS antimalarial set, Kinase-Glo luminescence (AID 1159587); conditions: recombinant PfPK7, Kinase-Glo ATP depletion luminescence
# Sequence of Protein kinase 7 (PK7), Plasmodium falciparum 3D7 (PF3D7_0213400) (Q7YTF7 1-343): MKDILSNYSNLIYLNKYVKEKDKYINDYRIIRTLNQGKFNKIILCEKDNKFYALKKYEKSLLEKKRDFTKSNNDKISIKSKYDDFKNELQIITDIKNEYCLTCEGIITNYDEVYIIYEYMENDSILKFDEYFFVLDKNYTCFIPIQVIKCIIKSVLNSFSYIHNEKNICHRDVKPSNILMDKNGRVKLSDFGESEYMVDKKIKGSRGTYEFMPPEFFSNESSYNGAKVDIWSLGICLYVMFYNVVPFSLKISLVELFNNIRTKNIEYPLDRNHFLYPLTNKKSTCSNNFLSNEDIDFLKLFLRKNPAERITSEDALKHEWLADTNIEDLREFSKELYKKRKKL
# [8] = biological target: Calcium-dependent protein kinase 4 (Plasmodium falciparum (isolate 3D7)) (UniProt Q8IBS5); test: PfCDPK4 kinase inhibitors, biochemical, TCAMS library (AID 1159588; cut-off not given, nearly all actives have IC50 up to about 0.91 µM); conditions: recombinant PfCDPK4, Kinase-Glo ATP depletion luminescence
# Sequence of Calcium-dependent protein kinase 4 (Plasmodium falciparum (isolate 3D7)) (Q8IBS5 whole entry, looked up): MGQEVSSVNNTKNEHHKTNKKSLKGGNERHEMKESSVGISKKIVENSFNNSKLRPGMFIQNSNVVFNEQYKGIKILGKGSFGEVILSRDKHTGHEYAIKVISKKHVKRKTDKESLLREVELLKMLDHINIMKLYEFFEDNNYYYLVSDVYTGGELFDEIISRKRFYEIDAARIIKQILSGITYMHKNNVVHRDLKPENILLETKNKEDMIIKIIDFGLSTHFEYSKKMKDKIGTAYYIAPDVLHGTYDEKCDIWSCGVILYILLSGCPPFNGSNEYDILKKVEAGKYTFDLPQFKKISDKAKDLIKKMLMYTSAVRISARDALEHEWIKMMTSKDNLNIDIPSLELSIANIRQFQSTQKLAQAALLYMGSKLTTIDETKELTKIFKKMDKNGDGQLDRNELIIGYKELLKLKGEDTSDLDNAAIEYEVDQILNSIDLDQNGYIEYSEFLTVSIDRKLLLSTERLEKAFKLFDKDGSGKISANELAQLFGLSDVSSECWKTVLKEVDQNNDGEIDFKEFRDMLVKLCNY
SMILES,growth inhibition [1],inhibition [2],inhibition [3] [%],growth inhibition [4],outcome [5],outcome [6],outcome [7],outcome [8]
Cc1ccc2cc(C3NC(=O)c4ccccc4N3)c(Cl)nc2c1 (stereo not given),38%,-6%,1,91% (active),inactive,inactive,inactive,inactive
O=C(Nc1cccc(CN2CCCN(Cc3ccsc3)CC2)c1)c1cc2ccccc2s1,29%,25%,5,96% (active),inactive,inactive,inactive,inactive
CCN(CC)CCN1C(=O)c2oc3ccc(F)cc3c(=O)c2C1c1cccc(Cl)c1 (stereo not given),93% (active),-4%,-2,99% (active),inactive,inactive,inactive,inactive
Cc1ccc(O)cc1Nc1ccnc2cc(-c3csc(CN4CCN(C)CC4)n3)ccc12,77% (active),6%,-4,100% (active),inactive,inactive,inactive,inactive
CN1CCN(c2ccnc3ccc(NC(=O)Nc4c(Cl)cccc4Cl)cc23)CC1,12%,11%,-1,96% (active),inactive,inactive,inactive,inactive
Cc1nc2nc(N)nc(N)c2c(C)c1Cc1c(Cl)cccc1Cl,5%,7%,-1,94% (active),inactive,inactive,inactive,inactive
COc1ccccc1NC(=O)OC(COc1ccc(N)cc1)CN1CC=C(c2ccccc2)CC1 (stereo not given),81% (active),16%,3,90% (active),inactive,inactive,inactive,inactive
COc1ccc2c(=O)c(I)c(C)[nH]c2c1,96% (active),27%,4,96% (active),inactive,inactive,inactive,inactive
O=C(N[C@@H](CC1CCCCC1)C(=O)NC1CCCCCC1)c1ccc(O)c(-c2ccc(Cl)c(Cl)c2)c1,100% (active),-3%,-2,99% (active),inactive,inactive,inactive,inactive
Cc1cc(-c2ccc(CN3Cc4ccccc4C3)cc2)ccc1S(=O)(=O)NCCN1CCCC1,10%,49%,-4,94% (active),inactive,inactive,inactive,inactive
COc1cccc(C23N=C(Nc4nc5ccccc5[nH]4)NC2(c2cccc(OC)c2)NC(Nc2nc4ccccc4[nH]2)=N3)c1 (stereo not given),99% (active),-9%,3,101% (active),inactive,inactive,inactive,inactive
C[C@H](Cc1ccc(S(=O)(=O)c2ccc(C[C@@H](C)NC[C@H](O)c3cccc(Cl)c3)cc2)cc1)NC[C@H](O)c1cccc(Cl)c1,98% (active),100% (active),-9,99% (active),inactive,inactive,inactive,inactive
Cc1ccccc1Nc1nc(NCCCO)c2ccccc2n1,50% (active),-1%,-5,83% (active),inactive,inactive,inactive,inactive
CCCCCCN1CCCN(Cc2ccc(C(=O)Nc3ccc(CCC)cc3)cc2)CC1,56% (active),45%,-3,92% (active),inactive,inactive,inactive,inactive
COc1cc(C=NNc2nc(Nc3ccccc3)nc(Nc3ccccc3)n2)ccc1OCc1ccccc1[N+](=O)[O-],18%,8%,3,98% (active),inactive,inactive,inactive,inactive
c1ccc(Oc2ccc(Nc3ccnc4c(-c5ccccn5)cccc34)cc2)cc1,58% (active),31%,-8,100% (active),inactive,inactive,inactive,inactive
COc1ccc(-c2csc(C(=O)NC3CCC(N4CCC(c5ccccc5C)CC4)CC3)c2)cc1 (stereo not given),99% (active),64% (active),-1,101% (active),inactive,inactive,inactive,inactive
CCn1c(C)c(C)c2cc(C(=O)Nc3ccon3)ccc21,93% (active),3%,-3,95% (active),inactive,inactive,inactive,inactive
COc1ccc(Nc2nccc(-c3ccc4c(-c5ccsc5)cnc(N)c4c3)n2)cc1,98% (active),38%,-1,101% (active),inactive,inactive,inactive,inactive
O=C(Nc1ccc(F)cc1)NC1CCN(c2ccnc3cc(Cl)ccc23)C1 (stereo not given),67% (active),17%,2,101% (active),inactive,inactive,inactive,inactive

SMILES,growth inhibition [1],inhibition [2],inhibition [3] [%],growth inhibition [4],outcome [5],outcome [6],outcome [7],outcome [8]
Oc1ccc(Br)cc1C(O)CNCc1ccccc1OCc1ccccc1 (stereo not given),100% (active),25%,4,101% (active),inactive,inactive,inactive,inactive
CN1CCN(c2cc3c(cc2Cl)CCN3C(=O)Cc2ccc(Cl)c(NC(=O)Nc3cccc([N+](=O)[O-])c3)c2)CC1,51% (active),-1%,-7,99% (active),inactive,inactive,inactive,inactive
O=C(Nc1ccc(Cl)cc1)Nc1ccc2nonc2c1,77% (active),-25%,-4,94% (active),inactive,inactive,inactive,inactive
COCCOc1nc(N)nc2ncc(Cc3cc(OC)ccc3OC)c(C)c12,0%,61% (active),-5,96% (active),inactive,inactive,inactive,inactive
COc1cccc(OC)c1OCCCOc1c(C)nc(N)nc1N,-1%,31%,0,97% (active),inactive,inactive,inactive,inactive
COc1ccc(Br)cc1/C=C/C(=O)Nc1cccc(C2CCN(C)CC2)c1,37%,44%,-2,95% (active),inactive,inactive,inactive,inactive
O=C(Nc1ccc(C(=O)Oc2ccc(-c3ccccc3)cc2)cc1)N[C@@H](Cc1ccc(O)cc1)C(=O)NC1CCN(Cc2ccc(O)cc2)C1 (stereo not given in full),60% (active),-7%,0,94% (active),inactive,inactive,inactive,inactive
Cc1cc(N[C@@H](Cc2ccccc2)C(=O)Nc2ccccc2)nc(NCCc2ccc(F)cc2)n1,81% (active),26%,0,96% (active),inactive,inactive,inactive,inactive
Cc1ccc(O)cc1C[C@@H]1C(=O)CC[C@@]2(C)[C@H]1CC[C@]2(C)O,-6%,4%,1,96% (active),inactive,inactive,inactive,inactive
O=C(CNC(=O)c1ccc(O)cc1)Nc1ccc(-c2cccc(-c3nc4ccc(C(F)(F)F)cc4[nH]3)c2)cc1,47%,26%,3,92% (active),inactive,inactive,inactive,inactive
FC(F)(F)c1ccc2nc(-c3ccc(-c4cccc(CNCC5CCCO5)c4)s3)[nH]c2c1 (stereo not given),99% (active),37%,-7,99% (active),inactive,inactive,inactive,inactive
CC(=O)Nc1ccc(S(=O)(=O)Nc2ccc(Nc3nc(C)cc(N(C)C)n3)cc2)cc1,22%,-2%,-1,100% (active),inactive,inactive,inactive,inactive
CC(=O)c1ccc(-c2ccc(C(=O)NCCCCN3CCC(c4ccc5c(c4O)CCCC5)CC3)cc2)cc1,83% (active),87% (active),1,100% (active),inactive,inactive,inactive,inactive
CCN(CC)CCN(Cc1ccc(-c2ccc(Br)cc2)cc1)C(=O)Cn1c(CCc2cccc(F)c2F)nc(=O)c2ccccc21,74% (active),37%,1,98% (active),inactive,inactive,inactive,inactive
O=C(/C=C/c1ccc(Cl)c(Cl)c1)NCCCCCN1CCC(c2c[nH]c3ccc(O)cc23)CC1,0%,20%,3,101% (active),inactive,inactive,inactive,inactive
NC1CCN(c2nc(NCCc3ccc(O)cc3)nc(NCc3ccccc3-c3ccccc3)n2)CC1,32%,14%,4,99% (active),inactive,inactive,inactive,inactive
OCC(c1ccccc1)n1c(COc2ccc(Cl)cc2)nc2c(OCCCN3CCCCC3)cccc21 (stereo not given),68% (active),6%,-7,90% (active),inactive,inactive,inactive,inactive
COC(=O)c1cccc(CNCc2cccc(-c3csc(-c4nc5ccccc5[nH]4)c3)c2)c1,44%,-7%,0,102% (active),inactive,inactive,inactive,inactive
O=C(Nc1cccc(CN2CCN(C(=O)c3ccccc3)CC2)c1)c1cccs1,97% (active),15%,1,95% (active),inactive,inactive,inactive,inactive
O=C(Nc1ccc(Cl)cc1)c1cc(Cl)ccc1NC(=O)C1CCc2ccccc2O1 (stereo not given),63% (active),1%,-1,98% (active),inactive,inactive,inactive,inactive
